NS3h inh CB: hepatitis C NS3 helicase inhibition, primary screen; NS3h Cy5-dT15 DNA binding, fluorescence polarization; inhibition, % at 100 µM; 16,000 tested, 1.6% active;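 active = inhibition above the average over every tested compound plus 3 SD, cut at about 40% in these data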
Cy5 interf NS3h: Cy5 fluorescence interference, HCV helicase counter-screen; 16,000 tested, 6% active; Cy5-dT15 DNA with NS3h; actives lie on both sides; signal over control mean, under 1 quenches; fluorescence interference ratio at 100 µM;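 active = compound fluorescence over control fluorescence at most 0.8, a quencher, or at least a set upper limit, an enhancer; inactive = ratio between 0.8 and the set upper limit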
HCV NS3h conf: confirmation of hepatitis C virus NS3 helicase inhibitors; shares compounds with NS3h inh CB; NS3h binding to Cy5-dT15 DNA, fluorescence polarization; inhibition, % at 100 µM; 240 tested, 20% active; AID 720485;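 active = percent inhibition of 50% or more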
SSB-DNA FP CB: disrupts E. coli SSB binding to DNA in counter-screen | shares compounds with NS3h inh CB | E. coli SSB binding Cy5-dT15, fluorescence polarization | inhibition, % at 100 µM | 240 tested, 40% active;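 active = inhibition of at least 50%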;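 note: displacers lower Cy5 polarization so higher inhibition means more SSB displaced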
Target sequence (P0AGE0 whole entry, looked up): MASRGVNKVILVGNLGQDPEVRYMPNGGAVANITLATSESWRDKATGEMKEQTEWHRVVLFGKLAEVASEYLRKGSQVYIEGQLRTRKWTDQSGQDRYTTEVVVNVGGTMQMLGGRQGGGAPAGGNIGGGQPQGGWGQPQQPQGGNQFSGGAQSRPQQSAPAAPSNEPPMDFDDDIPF
Cy5 SSB interf: enhances or quenches Cy5-DNA fluorescence with E. coli SSB; shares compounds with NS3h inh CB; Cy5-dT15/E. coli SSB fluorescence interference; actives lie on both sides; fluorescence interference ratio at 100 µM; 240 tested, 8% active; AID 720487;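 active = fluorescence interference ratio at or above 1.2, signal boosting, or at or below 0.8, signal quenching; inactive = ratio between 0.8 and 1.2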
Cy5 interf conf: Cy5 fluorescence interference, confirmation counter-screen; shares compounds with NS3h inh CB; Cy5-dT15 DNA/NS3h fluorescence interference counterscreen; fluorescence interference ratio at 100 µM, hits read low; 240 tested, 44% active;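 active = fluorescence interference ratio at or below 0.8 quencher or at or above a set limitenhancer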
Hits are given with their value; 0 = inactive. Compounds with a hit are over-represented: about 6.9% of the library has one in this group of screens.

SMILES | NS3h inh CB | Cy5 interf NS3h | others
Cc1nc2ccc(I)cc2c(=O)n1-c1ccc([N+](=O)[O-])cc1Cl | 0 | 0
Cc1[nH]c2cc(S(=O)(=O)O)c(Oc3ccccc3)cc2c1CCN | 46.0 | 0 | HCV NS3h conf=0;SSB-DNA FP CB=97.6;Cy5 SSB interf=0;Cy5 interf conf=0
Cc1cc(C=C2C(=O)NC(=S)NC2=O)c(C)n1-c1ccccc1 | 0 | 0
O=C(CN1CCCC1=O)NCc1ccccc1 | 0 | 0
O=S(=O)(c1cc(Cl)c(O)c(Cl)c1)c1cc(Cl)c(O)c(Cl)c1 | 0 | 0
O=C1NC(=O)N(c2ccc(Cl)cc2)C(=O)/C1=C\c1cc(Br)cc(Cl)c1O | 0 | 0
O=C1NC(=S)NC(=O)C1=Cc1ccc(OCc2ccccc2)c(OCc2ccccc2)c1 | 0 | 0
CC(C)Oc1ccccc1C=C1C(=O)NC(=O)NC1=O | 42.4 | 0 | HCV NS3h conf=0;SSB-DNA FP CB=0;Cy5 SSB interf=0;Cy5 interf conf=0
COc1ccccc1OCC(=O)N1CCN(C)CC1 | 0 | 0
Cc1cc(C)cc(-n2c(C)cc(C=C3C(=O)NC(=O)NC3=O)c2C)c1 | 0 | 0
COc1ccc(O)c(CN2CCN(Cc3ccc(Br)cc3)CC2)c1 | 0 | 0
COc1ccc(C=C2C(=O)NC(=O)NC2=O)c(OC)c1 | 61.3 | 0 | HCV NS3h conf=0;SSB-DNA FP CB=0;Cy5 SSB interf=0;Cy5 interf conf=0
O=C(Nc1ccc(Br)cc1C(=O)c1ccccc1)c1ccc([N+](=O)[O-])cc1 | 0 | 0
COc1ccc(N2C(=O)/C(=C/c3ccc(-c4cc(C(=O)O)ccc4Cl)o3)C(=O)NC2=S)cc1 | 0 | 0 | HCV NS3h conf=0;SSB-DNA FP CB=67.2;Cy5 SSB interf=0;Cy5 interf conf=0.805
Cc1ccc(C=C2C(=O)NC(=S)N(c3ccccc3F)C2=O)s1 | 42.4 | 0
O=Cc1cn(Cc2ccc(Cl)c(Cl)c2)c2ccccc12 | 0 | 0
Cc1ccc(S(=O)(=O)n2cc(C=C3C(=O)NC(=O)NC3=O)c3ccccc32)cc1 | 0 | 0.696
O=C1NC(=S)N(c2ccccc2F)C(=O)C1=Cc1ccco1 | 106.1 | 0.649 | HCV NS3h conf=113.4;SSB-DNA FP CB=123.1;Cy5 SSB interf=0.766;Cy5 interf conf=0
CCc1ccc(N2C(=O)NC(=O)/C(=C/C=C/c3ccco3)C2=O)cc1 | 41.8 | 0
COc1ccc(C(c2c(O)c3ccccc3oc2=O)c2c(O)c3ccccc3oc2=O)cc1Cn1nc(C)c([N+](=O)[O-])c1C | 0 | 0
COc1ccc(C=C2C(=O)NC(=O)NC2=O)cc1OCc1ccc(Cl)cc1Cl | 0 | 0.611
O=C(NC(O)C(Cl)(Cl)Cl)C1CC=CCC1 (stereo not drawn) | 0 | 0
Oc1ccc(Br)cc1CN1CCN(Cc2ccc(F)cc2)CC1 | 0 | 0
O=[N+]([O-])c1ccc(N2CCNCC2)cc1NCCOc1ccccc1 | 0 | 0.702
COc1ccc(CN2CCNCC2)cc1OC | 0 | 0
SMILES | NS3h inh CB | Cy5 interf NS3h | others
O=C(CF)NC(Nc1ccc(Br)cc1)C(Cl)(Cl)Cl (stereo not drawn) | 0 | 0
CSc1ccc(CN2CCN(Cc3cc(Br)ccc3O)CC2)cc1 | 0 | 0
O=C1NC(=O)C(=Cc2ccc(-c3ccc(C(=O)O)cc3)o2)C(=O)N1 | 69.4 | 0 | HCV NS3h conf=0;SSB-DNA FP CB=0;Cy5 SSB interf=0;Cy5 interf conf=0.796
CC(=O)c1ccc(OC(=O)Cc2ccccc2)cc1 | 0 | 0
CN1CCN(c2ccc([N+](=O)[O-])c(NC3CC3)c2)CC1 | 0 | 0
O=C1CC(=O)N(c2ccc(F)cc2)C(=S)N1 | 0 | 0
COC(=O)N1[C@H](c2ccccc2)[C@@H]1c1ccccc1 | 0 | 0.677
O=[N+]([O-])c1ccc(N2CCOCC2)c(F)c1Br | 0 | 0
COc1ccc(C2c3c(c4ccccc4oc3=O)Oc3c2c(=O)oc2ccccc32)cc1Cn1nc(C)c([N+](=O)[O-])c1C | 0 | 0
COc1ccc(C(=O)NC(Cc2cnc[nH]2)C(=O)O)cc1 (stereo not drawn) | 0 | 0
O=C1c2ccccc2-c2onc3c(Br)cc(N4CC4)c1c23 | 0 | 0.783
CCC1(c2ccccc2)C(=O)NC(=O)N(C(=O)c2cccc(F)c2)C1=O (stereo not drawn) | 0 | 0
O=C1NC(=O)N(c2ccc(Cl)cc2)C(=O)/C1=C/c1ccccc1 | 0 | 0
O=C1NC(=S)N(c2ccccc2)C(=O)/C1=C/c1ccco1 | 93.6 | 0 | HCV NS3h conf=62.6;SSB-DNA FP CB=100.0;Cy5 SSB interf=0;Cy5 interf conf=0.712
Cc1cc(OCC(=O)c2ccccc2)c2c3c(c(=O)oc2c1)CCC3 | 0 | 0
O=C1c2ccccc2C(=O)N1Cc1nc2ccccc2c(=O)n1-c1ccncc1 | 0 | 0
CCn1cc(C=C2C(=O)NC(=O)NC2=O)c2ccccc21 | 0 | 0.728
CCC1(c2ccccc2)C(=O)NC(=O)N(C(=O)c2ccccc2Br)C1=O (stereo not drawn) | 0 | 0
O=c1oc2ccccc2c2c1C(c1ccccc1)c1c(c3ccccc3oc1=O)O2 | 0 | 0
O=Cc1cn(Cc2ccccc2F)c2ccccc12 | 0 | 0
CCNc1cc2oc(=O)cc(C(F)(F)F)c2cc1C | 0 | 0
O=C1NC(=O)C(=Cc2ccccc2OCCOc2ccc([N+](=O)[O-])cc2)C(=O)N1 | 0 | 0
COC(=O)c1cccc(-c2ccc(C=C3C(=O)NC(=S)NC3=O)o2)c1 | 0 | 0.753
CCCCCC1(C)NCCN2C(=O)CSC21 (stereo not drawn) | 0 | 0
Cc1cccc(N2C(=O)NC(=O)/C(=C/c3ccc(-c4ccc(C(=O)O)c(Cl)c4)o3)C2=O)c1 | 0 | 0
SMILES | NS3h inh CB | Cy5 interf NS3h | others
COc1ccc(CN2CCNCC2)c(OC)c1 | 0 | 0
COc1cccc(CN2CCN(C(=O)Cc3ccccc3)CC2)c1OC | 0 | 0
Cc1ccc(C)c(COc2cc(C)cc3oc(=O)c4c(c23)CCC4)c1 | 0 | 0
COc1ccccc1CN1CCN(Cc2cc(Br)ccc2O)CC1 | 0 | 0
O=C1/C(=C/c2ccccc2O)N2CCC1CC2 | 0 | 0
Cc1ccc(N2C(=O)NC(=O)/C(=C\c3ccc(-c4ccc(Cl)c(C(=O)O)c4)o3)C2=O)cc1 | 62.2 | 0 | HCV NS3h conf=75.3;SSB-DNA FP CB=62.4;Cy5 SSB interf=0;Cy5 interf conf=0
O=C1NC(=S)N(c2ccc(Br)cc2)C(=O)/C1=C/c1ccc(-c2ccccc2C(=O)O)o1 | 0 | 0
O=C1NC(=O)N(c2ccc(Br)cc2)C(=O)/C1=C/C=C/c1ccccc1 | 0 | 0
Cc1ccc(C=C2C(=O)NC(=O)NC2=O)cc1[N+](=O)[O-] | 0 | 0
O=C(Cn1c[n+]([N-][N+](=O)[O-])cn1)Nc1ccc([N+](=O)[O-])cc1 | 0 | 0
COc1ccc(O)c(CN2CCN(Cc3ccc(F)cc3)CC2)c1 | 63.6 | 1.2 | HCV NS3h conf=0;SSB-DNA FP CB=0;Cy5 SSB interf=0;Cy5 interf conf=0
Cc1cc(-c2ccc(C=C3C(=O)NC(=O)NC3=O)o2)ccc1[N+](=O)[O-] | 0 | 0.76
COc1ccc(-c2ccc(C=C3C(=O)NC(=O)NC3=O)o2)c([N+](=O)[O-])c1 | 0 | 0.437
CC1(C)CN1S(=O)(=O)c1ccc(Cl)cc1 (stereo not drawn) | 0 | 0
Nc1ccc(Oc2ccc(N)c(N)c2)cc1N | 0 | 0
O=C1NC(=O)N(c2ccccc2F)C(=O)/C1=C/c1ccc(-c2cc(C(=O)O)ccc2Cl)o1 | 0 | 0 | HCV NS3h conf=92.2;SSB-DNA FP CB=0;Cy5 SSB interf=0;Cy5 interf conf=0
Oc1ccc(Br)cc1CN1CCN(Cc2cccc(F)c2)CC1 | 0 | 0

Screening results: PubChem, Milwaukee Institute for Drug Discovery
